Source: PubChem BioAssay
This is a sample that favours compounds with a hit; in the whole collection about 19% have one here.
IL1B secr inh – qHTS for Inhibitors of Inflammasome Signaling: IL-1-beta AlphaLISA Primary Screen; THP-1 LPS/ATP IL-1B secretion, AlphaLISA, 16 h; active compounds read low; activity change, % at 57.5 µM; hit rate 4.7% among 360,000; in the data active = activity change below about -50%; inconclusive = mostly about -30% to -49%
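Secreted IL-1B measured by AlphaLISA bead assay after 16 h compound exposure of THP-1 cells; compounds (final up to 57.5 uM) added 1 h before LPS (250 ng/mL) and ATP (1.25 mM) stimulation; lower signal means less secretion.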
TDP1 cell noCPT – qHTS for Inhibitors of human tyrosyl-DNA phosphodiesterase 1 (TDP1): qHTS in cells in absence of CPT. Potency, µM (highest dose often 46.2 µM), most hits filed as inhibitors. hit rate 15% among 420,000. DT40 Tdp1-/- hTDP1 cells, no CPT, ATP luminescence, 48 h. AID 686978, 2013; also: nearly all actives have a fitted effect of over 55% in size
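Cells were dispensed at 400 per well, compounds added by pin tool, plates incubated ≥48 hr at 37 °C, then CellTiter-Glo added for 30 min at room temperature before luminescence reading. Line: DT40 Tdp1-/- complemented with hTDP1; camptothecin omitted.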
TGFb inhibitor – qHTS for Inhibitors of TGF-b | HepG2 CAGA-GFP TGF-b/SMAD3 reporter, GFP fluorescence, 18 h; TGF-beta stimulated, 500 pg/mL final | Potency, µM (doses to about 46.1 µM), most hits filed as inhibitors | hit rate 1.2% among 410,000 | AID 588855, 2011; also: nearly all actives have a fitted effect of over 65% in size
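TGF-beta reporter screen: HEPG2 CAGA-GFP, 1% FBS, 500 pg/mL TGF-beta final, 18 h; per-cell GFP summed per well; curves fitted and categorized by class.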
TDP1 cell CPT – qHTS for Inhibitors of human tyrosyl-DNA phosphodiesterase 1 (TDP1): qHTS in cells in presence of CPT | chicken DT40 Tdp1-/-;hTDP1 cells + 20 nM CPT, ATP luminescence, 48 h | Potency, µM (top dose mostly 46.2 µM), most hits filed as inhibitors | hit rate 12% among 420,000 | AID 686979, 2013; also: nearly all actives have a fitted effect of over 55% in size
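Chicken DT40 Tdp1-/- cells stably complemented with human TDP1 were seeded at 400 cells/well in medium containing 20 nM camptothecin, exposed to pin-transferred compounds, and grown at 37 °C for at least 48 hr. Viability was read as ATP luminescence.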
HepG2 tox – qHTS for Inhibitors of TGF-b: Cytotox Counterscreen; HepG2 CAGA-GFP viability, ATP luminescence, 18 h; Potency, µM (doses to about 46.1 µM), actives largely listed as cytotoxic; hit rate 0.76% among 410,000
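CellTiter-Glo luminescence gave cytotoxicity after 18 hours at 37 degrees C. The cells were HepG2 CAGA-GFP in 1% FBS DMEM, stimulated with 500 pg/mL TGF-beta after compound addition. %Activity was normalised to no-cell wells (complete cell-killing) and DMSO (no toxicity), and curves were fitted and classified.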
ASM inhibitor – Inhibitors of Secretory Acid Sphingomyelinase (S-ASM): qHTS; placental ASM, HMU-PC fluorogenic substrate, 60 min; AID 504937, 2011; Potency, µM (highest dose often 57.5 µM), actives largely listed as inhibitors; hit rate 0.006% among 340,000; Sphingomyelin phosphodiesterase (Homo sapiens), P17405
Target sequence (P17405 47-631 limits assumed): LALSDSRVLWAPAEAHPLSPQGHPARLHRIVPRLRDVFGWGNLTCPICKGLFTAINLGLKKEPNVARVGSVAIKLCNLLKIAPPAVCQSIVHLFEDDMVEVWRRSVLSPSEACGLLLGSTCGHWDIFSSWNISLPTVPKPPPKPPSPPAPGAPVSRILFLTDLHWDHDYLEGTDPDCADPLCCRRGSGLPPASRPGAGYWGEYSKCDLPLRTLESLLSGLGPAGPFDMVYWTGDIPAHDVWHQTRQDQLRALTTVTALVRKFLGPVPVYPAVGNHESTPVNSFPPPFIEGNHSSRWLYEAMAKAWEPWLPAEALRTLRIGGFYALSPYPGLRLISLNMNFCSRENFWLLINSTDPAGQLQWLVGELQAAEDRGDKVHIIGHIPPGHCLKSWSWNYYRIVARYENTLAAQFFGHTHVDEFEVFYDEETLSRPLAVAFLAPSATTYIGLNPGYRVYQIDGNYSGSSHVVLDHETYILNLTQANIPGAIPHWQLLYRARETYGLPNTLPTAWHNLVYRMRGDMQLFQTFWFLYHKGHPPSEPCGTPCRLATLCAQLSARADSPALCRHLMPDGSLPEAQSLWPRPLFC
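Fluorescence read-out (Ex 386 nm, Em 447 nm) after stopping the reaction at pH 10. Enzyme: ASM from human placenta; substrate HMU-PC0, 9 uM final; 60 min, 37 °C. Compound preincubation 10 min, ambient temperature.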
A number is an active result; . = inactive; ? = inconclusive; / = no result shown; [ ] = remark or other dose. Unless noted, calls follow the shape of the dose curve; as a rule, active = well fitted curve in the direction sought with a large enough effect; inconclusive = small, poorly fitted or top-dose-only effect, or another doubt; inactive = no such curve, though single readings can be large; an effect the other way counts as inactive or inconclusive.

SMILES	IL1B secr inh	TDP1 cell noCPT	TGFb inhibitor	TDP1 cell CPT	HepG2 tox	ASM inhibitor
COc1cc2c(cc1OC)C(c1ccccc1C(F)(F)F)CC(=O)N2 (stereo not given)	-53	?	.	.	.	.
Cc1ccn2c(=O)c(C(=O)NC3CCCCC3C)c(O)nc2c1 (stereo not given)	.	?	.	16.4µM	.	.
OCCC1CN(Cc2cccn2-c2nccs2)CCN1Cc1ccc(F)c(F)c1 (stereo not given)	.	18.4µM	.	13µM	.	.
COc1cc(CC(=O)OCC(=O)c2ccc3c(c2)OCCO3)cc(OC)c1OC	.	1.3µM	.	1.3µM	.	.
Cc1onc(-c2ccccc2Cl)c1C(=O)O/N=C(\N)c1cccc([N+](=O)[O-])c1	-62	23µM	.	23µM	.	/
Cc1cnc(CNc2ccnc(-c3ccc(C(=O)N(C)C)cc3)n2)cn1	/	.	/	.	/	/
O=C(NCc1cccc(C(F)(F)F)c1)C1CC(c2ccccc2F)=NO1 (stereo not given)	.	29.1µM	?	?	.	.
C=C1Cc2c(Cl)cc3[nH]c4c5c3c2[C@@]2(O)[C@@H]1C[C@@H]2C(C)(C)O[C@H]5[C@@H]1CC[C@@]2(O)[C@@]35O[C@@H]3[C@@H](O)[C@@H](C(=O)O)O[C@H]5CC[C@]2(C)[C@@]41C	/	4.1µM	/	5.8µM	/	/
COc1ccc(C2=C(N3CCN(c4cccc(C)c4)C(C)C3)c3ccccc3C2=O)cc1 (stereo not given)	/	26µM	.	21µM	.	/
CCOC(=O)c1ccc(N=c2sc(C(=O)OC)cc(=O)n2C2CC2)cc1	.	.	.	.	.	.
COc1ccc(C2=CC(c3ccc(C)cc3)n3nnnc3N2)cc1 (stereo not given)	.	.	.	?	.	.
COc1ccc(C)cc1NCc1nnc2n1CCCCC2	/	.	.	.	.	/
C=CCn1c(NCc2cc(Cl)ccc2O)nc2ccccc21	-69	?	.	?	.	.
CN(CC(=O)NCc1ccccc1)CC(=O)Nc1ccc(Cl)c(C(F)(F)F)c1	.	18.4µM	?	14.6µM	.	.
Cc1nn(-c2ccc(N3CCCC3)nn2)c(C)c1CCC(=O)N1CCN(c2ccc(F)cc2)CC1	/	?	.	15µM	.	/
CCCCn1c(=O)c2oc3ccccc3c2n(CC(=O)Nc2cc(C)ccc2C)c1=O	/	12µM	.	12µM	.	/
O=C(O)c1ccc(-n2nnnc2SCc2ccccc2Br)cc1	.	.	.	.	.	.
Cc1ccc(OCCNC(=O)CNC(=O)c2ccc3c(c2)OCO3)cc1	.	.	.	.	.	.
COc1ccc(-c2cc(NC=O)c3ncc(-c4cccc(C(=O)N(C)C)c4)n3c2)cn1	.	16µM	.	23µM	.	/
O=C(NC(=O)C(F)(F)F)Nc1ccc(S(=O)(=O)Nc2nccs2)cc1	.	.	.	.	.	.
Cc1ccccc1NC(=O)c1ccc(F)c(S(=O)(=O)NC2CCCC2)c1	/	.	.	.	.	/
CCOc1ccc(-n2c(=O)c3sccc3n(Cc3ccc(C)cc3)c2=O)cc1	.	?	.	?	.	.
COc1ccc(-c2noc(C3CCCN(S(=O)(=O)c4ccc(C)c(Cl)c4)C3)n2)cc1OC (stereo not given)	.	20.6µM	.	?	.	.
CCOC(=O)c1c(C)[nH]c(C)c1S(=O)(=O)N1CCC(C(=O)Nc2ccccc2CC)CC1	/	?	?	?	.	/
COc1cc(OC)c(NC(=O)C2CCN(S(=O)(=O)c3ccc4c(c3)oc(=O)n4C)CC2)cc1Cl	/	.	.	.	.	/
SMILES	IL1B secr inh	TDP1 cell noCPT	TGFb inhibitor	TDP1 cell CPT	HepG2 tox	ASM inhibitor
C[C@@H](CN1C(=O)C(=O)NC[C@@H]1C)NC(=O)CC12CC3CC(CC(C3)C1)C2	.	.	.	.	.	.
COc1cccc(-n2cc(C(=O)Nc3cccc(C(F)(F)F)c3)c3ccccc3c2=O)c1	/	?	?	16.4µM	.	/
Cc1cc(C(=O)CCl)c(C)n1-c1cccc(S(=O)(=O)N2CCOCC2)c1	-102.3	2.31µM	?	1.3µM	.	.
Fc1ccc(NC(=S)NC2CCCCC2)c(F)c1F	.	21µM	?	21µM	.	/
COc1cc(-c2nnc(COc3ccc4cc(Br)ccc4c3)o2)cc(OC)c1OC	.	21µM	.	23µM	.	.
COC(=O)c1sc(S(=O)(=O)NC(Cc2ccccc2)C(=O)O)c(C(=O)OC)c1C (stereo not given)	.	.	.	.	.	.
O=C(c1ccc(F)cc1)N1CCN(c2ccc([N+](=O)[O-])c(N3CCCCC3)c2)CC1	.	23µM	?	?	.	.
CNc1oc(/C=C/c2cccc(OC)c2)nc1C#N	?	?	.	.	.	.
O=C(c1ccc(F)cc1)C1CCN(C(=O)c2ccccc2)CC1	?	?	.	.	.	.
COc1cccc(CNC(=O)Nc2cc(C(=O)NCc3cccc(F)c3)ccc2N2CCCC2)c1	/	?	.	?	.	/
COc1ccc(-n2ncc(C(=O)N3CCN(c4ccc(F)cc4)CC3)c2C)cc1	/	?	.	.	.	.
C[C@H](CO)N1C[C@H](C)[C@@H](CN(C)S(=O)(=O)c2ccccc2)OCc2cnnn2CCCC1=O	.	.	.	.	.	/
CC1(C)Cc2c(C#N)c(N3CCOCC3)nc(-c3ccccc3)c2CO1	.	?	.	.	.	.
O=[N+]([O-])c1cc(-c2cnc3ccccc3n2)ccc1Cl	.	.	.	.	.	.
Cc1cccc(NC(=O)c2ccc(-n3c(C)nnc3C)cc2)c1	/	.	.	.	.	/
Cc1ccc(NC2=CC(=O)CC(c3ccccc3)C2)cc1 (stereo not given)	.	3.7µM	.	2.9µM	.	.
Cc1ccc(C(=O)NCCCNC(=O)c2ccco2)cc1C	.	.	.	.	.	.
CC(=O)[C@@]1(O)CC[C@H]2[C@@H]3C[C@H](C)C4=CC(=O)C=C[C@]4(C)[C@@]3(F)[C@@H](O)C[C@@]21C	-79.2	.	.	?	.	.
COc1cccc(C2C(C(=O)Nc3ccccc3)=C(C)Nc3nnnn32)c1OC (stereo not given)	/	?	.	?	.	/
O=C(Nc1cccc(S(=O)(=O)Nc2ccccc2F)c1)c1ccco1	.	.	.	.	.	.
Fc1ccc(NC(=S)Nc2ccc(F)c(Cl)c2)cc1Cl	-77	13µM	?	23µM	.	.
C/C(O)=C(\C#N)c1nnc2n1CCCCC2	.	.	.	.	.	.
